Measurements: PubChem BioAssay (NCATS)
Results filed as inconclusive are left out. Activity calls are given as the source filed them. Unless noted, the call rests on the fitted dose curve; in most records, active means well fitted curve in either direction with a large enough effect (not every such curve was filed as active); inconclusive means small, poorly fitted or top-dose-only effect, or another doubt; inactive means flat fitted curve, though single readings scatter.

Columns and labels:
[1] = target: Lysosomal acid glucosylceramidase (Homo sapiens) (UniProt P04062); experiment: Glucocerebrosidase-p2 (AID 348; in the data active means potency below about 10 µM; further: potency means the concentration at half of the fitted maximal effect); conditions: purified GBA, blue fluorogenic substrate, 40 min
Procedure, shortened: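 Compounds titrated from 0.6 nM upwards against 0.2 nM enzyme in pH 5.9 citric acid/KH2PO4, taurocholate, tween-20; blue fluorogenic substrate 80 uM, 40 min room temperature, stopped and read Ex 365/Em 440 for AC50.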

[2] = AP1 Signaling Pathway (AID 357); conditions: ME-180 AP-1-bla reporter, EGF-induced, beta-lactamase ratio, 5 h; at 7.69 µM (top of the series) unless noted;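 further: ME-180 reporter cells stimulated with EGF at its EC50 level; on the % scale 0 is the no-effect control and ±100 the full control effect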
Procedure, shortened: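 In this screen, ME-180 cells in Opti-MEM with 0.5% dialyzed FBS received EC50 EGF and compound titrations for 5 h. AP-1 reporter beta-lactamase was detected via CCF4 ratio, giving AC50 for positive and negative modulators.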

[3] = Stat Signaling Pathway (AID 446); conditions: ME-180 SIE beta-lactamase reporter, IL-6 stimulated, 5 h; at 7.69 µM (top of the series) unless noted;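 further: ME-180 cervical cancer cells given 40 pM IL-6 alongside compound; SIE-controlled beta-lactamase reporter measured as 460/530 nm FRET emission ratio; on the % scale 0 is the no-effect control and ±100 the full control effect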
Procedure, shortened: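 ME-180 cells carrying a SIE-driven beta-lactamase reporter are stimulated with 40 pM IL-6 for 5 h at 37C in the presence of compound. The 460/530 nm FRET substrate ratio is read after 2.5 h at RT. Data are normalised to 300 pM IL-6 and to 125 nM JAK inhibitor controls.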

[4] = target: Glucocorticoid receptor (Homo sapiens) (UniProt P04150); experiment: GR-GFP Redistribution (AID 450;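 active means compounds whose dose series gives a full or clear partial fitted curve of increased nuclear translocation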; further: potency means the concentration at half of the fitted maximal effect); conditions: U2OS GR-GFP nuclear translocation, laser cytometry, 2 h
[5] = target: Glucocorticoid receptor (Homo sapiens) (UniProt P04150); experiment: GR-EFC Redistribution (AID 451; calls by dose curve; further: potency means the concentration at half of the fitted maximal effect); conditions: CHO-K1 GR-EFC translocation, beta-gal luminescence, 2 h
Procedure, shortened: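 CHO-K1 cells stably expressing nuclear-localized β-gal enzyme acceptor and GR fused C-terminally to the enzyme donor fragment; ligand-driven nuclear translocation restores β-gal by complementation. Compounds titrated up to 46 uM final, 2 h at 37 °C; luminescence read.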

[6] = target: Mitogen-activated protein kinase 10 (Mus musculus) (UniProt Q61831); experiment: JNK3 AlphaScreen Assay (AID 530); conditions: JNK3 lysate, c-Jun phosphorylation; series mostly up to 11.4 µM;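 further: kinase came from lysate of stimulated human HepG2 cells; signal reports phosphorylation of biotinylated GST-cJun 1-79 at Ser73 with 10 µM ATP; on the % scale 0 is the no-effect control and ±100 the full control effect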
Procedure, shortened: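 Inhibitors reduce antibody binding to phosphorylated biotin-cJun, lowering AlphaScreen luminescence. Lysates from HepG2 cells pre-activated by IL-1beta plus TNF-alpha supplied JNK3; compounds were titrated.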

[7] = target: 3',5'-cyclic-AMP phosphodiesterase 4B (Homo sapiens) (UniProt Q07343); experiment: qHTS Assay for Inhibitors of PDE-IV (AID 607; active means well fitted activation curve with a large enough effect in the main read-out, with a control signal flat, not every such curve was filed as active; further: % of control where 0% means no effect); conditions: HEK293 ACTOne CNG channel cells, membrane potential fluorescence; series mostly up to 22.9 µM
Procedure, shortened: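 HEK293 ACTOne cells with CNG channel (1000/well), endogenous PDE4; membrane potential dye, compounds up to 22.9 uM final. Fluorescence Ex 535/Em 590; RO 20-1724 (100 uM final) as reference.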

[8] = qHTS Assay for Identification of Small Molecule Agonists for Hypoxia Response Element Signaling Pathway (AID 914; active means well fitted activation curve with a large enough effect in the signal ratio, with a control signal flat, not every such curve was filed as active; the % refers to the signal ratio; further: % of control where 0% means no effect); conditions: ME-180 (cervical carcinoma) HRE-bla reporter, beta-lactamase ratio, CoCl2, 17 h; activation: hits give high values
Procedure, shortened: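 Positive modulation of EC50 CoCl2-induced hypoxia response element signaling is measured in ME-180 cells with a beta-lactamase reporter. Compounds are titrated, incubation runs 17 hours, and %Activity derives from the blue/green ratio.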

Chain of Glucocorticoid receptor (Homo sapiens) (P04150 whole entry, looked up, the tested form may be a part): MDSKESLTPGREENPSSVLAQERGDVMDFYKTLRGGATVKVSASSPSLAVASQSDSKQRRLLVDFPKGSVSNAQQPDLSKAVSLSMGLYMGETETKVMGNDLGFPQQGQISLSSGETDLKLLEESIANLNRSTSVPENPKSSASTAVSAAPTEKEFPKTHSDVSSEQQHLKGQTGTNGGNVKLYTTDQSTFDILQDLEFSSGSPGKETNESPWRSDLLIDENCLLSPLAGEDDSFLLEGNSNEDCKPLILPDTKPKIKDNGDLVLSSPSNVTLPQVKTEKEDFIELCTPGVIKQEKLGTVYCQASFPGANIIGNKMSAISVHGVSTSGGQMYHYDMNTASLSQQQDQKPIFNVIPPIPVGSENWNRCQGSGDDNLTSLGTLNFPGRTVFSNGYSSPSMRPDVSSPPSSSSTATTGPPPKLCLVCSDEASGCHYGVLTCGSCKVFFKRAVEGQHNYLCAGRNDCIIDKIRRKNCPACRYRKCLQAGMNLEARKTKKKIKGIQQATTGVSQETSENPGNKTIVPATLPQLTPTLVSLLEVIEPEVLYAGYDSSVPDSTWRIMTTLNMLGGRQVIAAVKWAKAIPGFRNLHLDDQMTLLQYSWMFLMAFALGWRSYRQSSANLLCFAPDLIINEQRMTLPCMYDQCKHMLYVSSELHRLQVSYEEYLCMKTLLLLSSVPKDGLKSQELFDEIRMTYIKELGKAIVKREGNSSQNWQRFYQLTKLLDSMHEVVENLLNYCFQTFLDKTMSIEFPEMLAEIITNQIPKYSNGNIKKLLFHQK
Chain of 3',5'-cyclic-AMP phosphodiesterase 4B (Homo sapiens) (Q07343 whole entry, looked up): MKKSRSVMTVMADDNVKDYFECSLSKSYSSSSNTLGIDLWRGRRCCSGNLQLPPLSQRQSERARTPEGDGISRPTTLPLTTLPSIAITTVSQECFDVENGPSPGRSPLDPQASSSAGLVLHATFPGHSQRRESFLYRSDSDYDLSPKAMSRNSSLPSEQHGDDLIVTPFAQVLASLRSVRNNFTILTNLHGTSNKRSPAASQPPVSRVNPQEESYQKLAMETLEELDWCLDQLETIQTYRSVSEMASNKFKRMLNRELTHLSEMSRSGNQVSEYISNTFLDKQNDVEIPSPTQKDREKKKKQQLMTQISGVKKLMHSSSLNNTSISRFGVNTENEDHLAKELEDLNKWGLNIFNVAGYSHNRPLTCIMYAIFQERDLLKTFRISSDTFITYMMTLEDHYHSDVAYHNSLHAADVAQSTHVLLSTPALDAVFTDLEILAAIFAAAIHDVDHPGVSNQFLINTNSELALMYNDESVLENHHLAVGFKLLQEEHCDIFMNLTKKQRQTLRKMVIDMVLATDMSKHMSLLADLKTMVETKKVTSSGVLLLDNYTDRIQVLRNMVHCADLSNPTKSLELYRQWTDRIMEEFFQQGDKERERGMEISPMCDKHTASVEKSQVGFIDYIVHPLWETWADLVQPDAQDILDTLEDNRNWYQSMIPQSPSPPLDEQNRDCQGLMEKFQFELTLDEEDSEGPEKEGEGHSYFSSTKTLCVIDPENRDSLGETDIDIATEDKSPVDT
Chain of Lysosomal acid glucosylceramidase (Homo sapiens) (P04062 whole entry, looked up): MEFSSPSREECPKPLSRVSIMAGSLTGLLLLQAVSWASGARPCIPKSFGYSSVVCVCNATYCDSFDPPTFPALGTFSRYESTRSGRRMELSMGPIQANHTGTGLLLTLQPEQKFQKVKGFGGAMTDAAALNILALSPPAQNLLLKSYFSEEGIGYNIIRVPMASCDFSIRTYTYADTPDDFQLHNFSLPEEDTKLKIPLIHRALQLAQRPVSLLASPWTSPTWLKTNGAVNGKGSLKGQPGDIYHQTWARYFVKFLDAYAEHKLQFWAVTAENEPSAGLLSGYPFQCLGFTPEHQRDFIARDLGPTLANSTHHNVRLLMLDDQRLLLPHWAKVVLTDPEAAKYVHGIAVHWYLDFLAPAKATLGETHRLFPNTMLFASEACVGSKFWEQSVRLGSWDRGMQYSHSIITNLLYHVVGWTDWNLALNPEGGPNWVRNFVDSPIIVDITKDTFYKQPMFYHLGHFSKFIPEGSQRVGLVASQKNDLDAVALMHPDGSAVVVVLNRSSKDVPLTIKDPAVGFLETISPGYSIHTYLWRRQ

O=c1cc(N=Nc2ccc(O)cc2)[nH]c(=O)[nH]1
inactive: Potency [1] > 11.4 µM | activity change, negative = inhibition [2] -6.46% | activity, negative = inhibition [3] 4.24% | Potency [4] > 46 µM | Potency [5] > 9.22 µM | Potency [6] | Potency [7] | activation [8] -26.3%
